# Reference: PubChem BioAssay AID1578 (Sanford-Burnham Center for Chemical Genomics, 2009)
# Where “and” joins values, the source holds several entries; their conditions need not be identical. Identical values can stand only once. Screen size: about 290,000 compounds; about 3,000 (1%) were called active. No stated cut-off is given here; in the data, active means inhibition mostly above about 36% (no sharp cut-off); inactive means mostly below about 34%. For the sample, actives were picked, then their nearest neighbours and some compounds at random.
# Assay: inhibition of NOD1-driven NF-kB reporter – cell-based, luminescence, uHTS, primary screen (AID 1578);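 further: HEK-293T reporter cells stimulated with the NOD1 agonist gamma-tri-DAP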
# Settings: NOD1-driven NF-kB luciferase reporter cells, at 4 µM, stronger effect = higher value
row,SMILES,inhibition
1,Cc1cc(-c2ccc(C)c(S(=O)(=O)NCc3ccc(Br)cc3)c2)on1,72.5% (active)
2,COC(=O)c1ccc(CSc2cc(C)c3ccccc3n2)o1,-55.1% (inactive)
3,N#Cc1c(NC(=O)c2ccccc2)sc2c1CCC2,-29.6% (inactive)
4,Cc1ccc(CN2C(=O)CSC2c2ccc(F)cc2)cc1 (configuration not stated),-22.3% (inactive)
5,COc1ccc(CN2C(=O)C(C)N(C(=O)c3c(F)cccc3F)c3ccccc32)cc1 (configuration not stated),6.5% (inactive)
6,CSc1ccc(/C=N/Nc2cccc(C(=O)O)c2)cc1,83.8% (active)
7,COc1ccc(NC(=O)CN(C)C(=O)c2ccc3c(c2)S(=O)(=O)N=C2CCCCCN23)cc1,-22% (inactive)
8,Nc1cccc2nc3ccccc3cc12,-65% (inactive)
9,COc1ccc(-c2csc3ncnc(Cl)c23)cc1,-16.4% (inactive)
10,CSCCC(NC(=O)c1ccccc1)C(=O)Nc1ccc(C)cc1 (configuration not stated),1.6% (inactive)
11,O=C(COc1ccc(Cl)cc1Cl)NC(=S)N1CCCc2ccccc21,28.6% (inactive)
12,CN1C(=O)/C(=C\c2ccccc2)Sc2ccc(C(=O)N3CCN(c4ccccn4)CC3)cc21,46.8% (inactive)
13,O=S(=O)(Nc1nc2ccccc2nc1Nc1cccc(S(=O)(=O)N2CCCCC2)c1)c1ccccc1,98.4% (active)
14,Cc1ccc(C(=O)COC(=O)c2cc(Cl)nc3ccccc23)cc1C,-37.6% (inactive)
15,Cc1ccc(C(=O)N(Cc2cccnc2)Cc2cc3cc(C)ccc3n3nnnc23)cc1,52% (active)
16,COCCOC(=O)C1=C(C)Nc2cc(=O)[nH]c(=O)n2C1c1cccc([N+](=O)[O-])c1 (configuration not stated),5% (inactive)
17,CCOC(=O)C1CCCN(C(=O)CNC(=O)Cn2ccc3ccccc3c2=O)C1 (configuration not stated),-4.8% (inactive)
18,C/C(=N\N=C(N)N)c1cc(Cl)ccc1Cl,-23.9% (inactive)
19,CC(C)[C@H](NC(=O)N1CCn2c1nc1ccccc12)C(=O)N[C@@H](C(=O)O)c1ccccc1,1.1% (inactive)

row,SMILES,inhibition
1,COc1ccc(C(=O)Nn2c(SCC(=O)NCC3CCCO3)nc3ccccc3c2=O)cc1 (configuration not stated),64.6% (active)
2,O=C(O)COc1ccc(Br)cc1C(c1c(C(=O)O)[nH]c2ccccc12)c1c(C(=O)O)[nH]c2ccccc12,-18.7% (inactive)
3,COc1cccc(N(C(=O)c2ccco2)C(C(=O)NC2CCCC2)c2ccc(N(C)C)cc2)c1 (configuration not stated),-6.7% (inactive)
4,CC1(C)CC(=O)C2=C(C1)OC(N)=C(C#N)[C@@]21C(=O)N(CC(N)=O)c2ccccc21,-14.4% (inactive)
5,COc1ccccc1-c1cn[nH]c1-c1ccc(OCc2ccccc2F)cc1O,0% (inactive)
6,NS(=O)(=O)c1ccc(NC(=S)NCc2ccc(Cl)cc2)cc1,4.1% (inactive)
7,COc1ccc(C2(C)NC(=O)N(CC3CCCCC3)C2=O)cc1 (configuration not stated),1.3% (inactive)
8,Cc1ccccc1NC(=O)CC1SCCNC1=O (configuration not stated),11.3% (inactive)
9,CC1CCCN(c2ncnc3c2cnn3-c2ccccc2)C1 (configuration not stated),0.1% (inactive)
10,CC1Cc2ccccc2N1C(=O)CSc1nnc2c(n1)[nH]c1ccccc12 (configuration not stated),-0.9% (inactive)
11,O=S(=O)(c1ccc2ccccc2c1)N(CC1CO1)c1ccccc1 (configuration not stated),-30.1% (inactive)
12,O=[N+]([O-])c1ccc(Nc2ccc(F)cc2)cc1,-11.9% (inactive)
13,Cn1c2ccccc2c(=O)c2cc(C#CC3(O)CCCCC3)ccc21,35% (inactive)
14,S=C(NCc1ccccc1)Nc1cccc2cnccc12,41.4% (inactive)
15,CC(C)(C)n1cnc2cc(NC(=O)c3ccccc3)ccc21,-12.2% (inactive)
16,Cc1ccc2nsnc2c1S(=O)(=O)Nc1ccccc1C(=O)O,-10.2% (inactive)
17,COC(=O)c1sccc1NC(=O)/C=C/C(=O)O,-34.3% (inactive)
18,COc1ccc(OC)c(NC(=O)CNC(=O)Cn2ccc3ccccc3c2=O)c1,-4% (inactive)
19,CCCCOC(=O)C1C2C=C[C@]3(CN(C(C)c4ccc(OC)cc4)C(=O)[C@H]13)O2 (some centres not stated),11.8% (inactive)

row,SMILES,inhibition
1,CCN1CCN(Cc2ccc(NC(=O)c3ccc(C)c(NC(=O)N4CCNC4=O)c3)cc2C(F)(F)F)CC1,-7.6% (inactive) and 18% (inactive)
2,O=C1C2C3C=CC(CO)(O3)C2C(=O)N1c1ccccc1-c1ccccc1 (configuration not stated),72.3% (active)
3,CN(C)/C=C(\C=N\OCc1ccc(Cl)cc1Cl)C(=O)Nc1ccc(Cl)c(Cl)c1,95.7% (active)
4,Cc1cc(C)cc(N(C(=O)c2csnn2)C(C(=O)NC(C)(C)C)c2cccs2)c1 (configuration not stated),10.5% (inactive)
5,Cc1cccc(CN2CCc3c([nH]c4ccccc34)C2)c1,-0.6% (inactive)
6,COc1cc2ccccc2cc1C(=O)Nc1ccc2oc(=O)ccc2c1,46.4% (inactive)
7,O=C(NNC(=O)c1ccccc1OCc1ccccc1Cl)c1csc(N2CCOCC2)n1,96.3% (active)
8,O=C(N/N=C/c1ccc2cccnc2c1)c1nc2ccccc2c(=O)[nH]1,-15.6% (inactive)
9,O=C(CSCc1ccccc1)Nc1ccc(F)cc1F,7.2% (inactive)
10,Cc1ccc(-c2nc(CN3CCCC(C(=O)N4CCOCC4)C3)c(C)o2)cc1 (configuration not stated),-23.5% (inactive)
11,O=C(CN1C(=O)/C(=C/c2ccccc2F)Sc2ccccc21)NCC1CCCO1 (configuration not stated),9.1% (inactive)
12,COc1ccc(CCNC(=S)NC(=O)c2cccc(Cl)c2)cc1OC,-2.1% (inactive)
13,CC1CN(S(=O)(=O)c2ccccc2)CC(C)O1 (configuration not stated),-8.4% (inactive)
14,Cc1ccccc1C(=O)N1CCC(C(N)=O)CC1,24.1% (inactive)
15,c1csc(CNc2nc3ccccc3n2CCN2CCOCC2)c1,1.1% (inactive)
16,CC(C)C(=O)Nc1cccc(C(=O)Nc2ccccc2C(=O)O)c1,-0.4% (inactive)
17,CCCNc1cc(=S)nc(N)[nH]1,5% (inactive)
18,Cc1ccc(S(=O)(=O)C(CCC(=O)c2ccc(Cl)cc2)C(N)=O)cc1 (configuration not stated),9.7% (inactive)
19,O=C(CN1C(=O)C2CC=CCC2C1=O)NC1CCCCC1 (configuration not stated),-35.5% (inactive)
